Among the data in PubChem BioAssay are composite z-score values, retold here.

This assay is described as follows: probe aCHRDL2 binding to arrayed compounds – biochemical, biotinylated probe, 635/667 nm fluorescence, primary screen (AID 1100). The note with it: small-molecule microarray, higher = more signal.
In the case of `COC(=O)[C@@]1(Cc2ccccc2)[C@H]2c3cc(C(=O)N4CCCC4)[nH]c3C[C@H]2CN1C(=O)c1ccccc1`, the composite z-score turned out to be 0.91.
To `O=C(O)[C@H](Cc1ccccc1)n1cc(-c2ccccn2)nn1` belongs -0.323; to `O=C1O[C@@H](c2ccccc2)[C@@H](c2ccccc2)N2[C@@H](c3ccccc3OCCO)[C@]3(C(=O)Nc4ccc(C#CCCO)cc43)[C@@H](C(=O)N3CCN(c4ncccn4)CC3)[C@H]12`, 0.225.
`COc1ccc([Si](C)(C)[C@@H]2[C@@H](CCO)O[C@]3(C(=O)N(Cc4cccc(N5C(=O)c6ccccc6Oc6ccccc65)c4)c4ccccc43)[C@H]2C)cc1` displayed a composite z-score of 0.444.
On to `CN(C)CCCN1C(=O)[C@@]2(c3ccc([N+](=O)[O-])cc3)CC(=O)N(CC34CC5CC(CC(C5)C3)C4)[C@@H]2c2ccc(CO)cc21`, for which the composite z-score was 0.543.
Take `C[C@]12C(=O)N(CCCCCCO)[C@@H]3C(=O)N(c4ccc(Cl)cc4)CC=CC31O[C@@H]1/C=C\CCCOC(=O)C12` (some centres undefined): the composite z-score is 0.391.
To `CC1CC/C=C\[C@H]2OC34C=CCN(c5ccc6ccccc6c5)C(=O)[C@H]3N(C(CO)C(C)C)C(=O)[C@@H]4C2C(=O)O1` (some centres undefined) belongs 0.623; to `O=C1O[C@@H](c2ccccc2)[C@@H](c2ccccc2)N2[C@@H](c3ccc(O)cc3)[C@]3(C(=O)Nc4ccc(C#CC5=CCCCC5)cc43)[C@@H](C(=O)N3CCN(c4ncccn4)CC3)[C@H]12`, -0.0675; to `C[C@H]1ON(c2ccc(C(=O)OC(C)(C)C)cc2)[C@@H](c2ccc(O)cc2)[C@@H]1C(=O)N1C(=O)OC[C@@H]1c1ccccc1`, -0.232.
